The supplement of paper PMC6522484
± gives the standard deviation of the averaged measurements.

Legend:
[1] = tested on: DLD1; test: cell viability (CellTiter-Glo) relative to plate median (fraction of plate median); higher = more viable cells; settings: 5 µM; treatment time 24 h; reporter: 7TFP
Procedure, shortened: (§1)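 Two independent replicates were averaged for each reported value. Library compounds were applied at a final 5 µM for 24 h to colorectal cancer cell lines stably expressing lentiviral TCF/Wnt firefly luciferase reporters. Firefly luciferase or CellTiterGlo luminescence from each well was normalised to the plate median.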

[2] = tested on: HCT116; test: as above; settings: 5 µM; treatment time 24 h; reporter: TCF4/Wnt
Procedure, shortened: as §1

[3] = tested on: SW480; test: as above; settings: 5 µM; treatment time 24 h; reporter: 7TFP
Procedure, shortened: as §1

[4] = tested on: DLD1; test: TCF/Wnt firefly luciferase reporter signal relative to plate median (fraction of plate median); higher = higher Wnt reporter signal; settings: 5 µM; treatment time 24 h; reporter: 7TFP
Procedure, shortened: as §1

[5] = tested on: SW480; test: as above; settings: 5 µM; treatment time 24 h; reporter: 7TFP
Procedure, shortened: as §1

CN(C)CCOC(c1ccc(Cl)cc1)c1ccccn1 (stereo not given)
cell viability [1]: 1.004 ± 0.0085
cell viability [2]: 0.977 ± 0.033
cell viability [3]: 0.916 ± 0.088
TCF/Wnt firefly luciferase reporter signal [4]: 0.888 ± 0.0057
TCF/Wnt firefly luciferase reporter signal [5]: 0.891 ± 0.12

CC(=O)O[C@@H]1CC2C(C)(C)[C@H](O)C=C[C@]2(C)C2CC[C@@]3(C)[C@H](c4ccoc4)OC(=O)C4OC43[C@@]21C (stereo not given in full)
cell viability [1]: 1.05 ± 0.064
cell viability [2]: 1.08 ± 0.092
cell viability [3]: 1.06 ± 0.028
TCF/Wnt firefly luciferase reporter signal [4]: 0.97 ± 0.042
TCF/Wnt firefly luciferase reporter signal [5]: 0.926 ± 0.1

CN(C)/N=N/c1[nH]cnc1C(N)=O
cell viability [1]: 0.982 ± 0.015
cell viability [2]: 0.986 ± 0.02
cell viability [3]: 0.971 ± 0.0099
TCF/Wnt firefly luciferase reporter signal [4]: 1.06 ± 0.11
TCF/Wnt firefly luciferase reporter signal [5]: 1.06 ± 0.11

NCCCCNCCCN
cell viability [1]: 0.936 ± 0.011
cell viability [2]: 1.03
cell viability [3]: 0.958 ± 0.05
TCF/Wnt firefly luciferase reporter signal [4]: 1.12 ± 0.16
TCF/Wnt firefly luciferase reporter signal [5]: 1.12 ± 0.13

O=C(/C=C/c1ccccc1)c1ccc(O)cc1O
cell viability [1]: 1 ± 0.025
cell viability [2]: 0.984 ± 0.0071
cell viability [3]: 0.99 ± 0.028
TCF/Wnt firefly luciferase reporter signal [4]: 1.12 ± 0.071
TCF/Wnt firefly luciferase reporter signal [5]: 1.07 ± 0.014

CC[C@]1(O)C[C@@H]2CN(CCc3c([nH]c4ccccc34)[C@@](C(=O)OC)(c3cc4c(cc3OC)N(C)[C@H]3[C@@](O)(C(=O)OC)[C@H](OC(C)=O)[C@]5(CC)C=CCN6CC[C@]43[C@@H]65)C2)C1
cell viability [1]: 0.879 ± 0.16
cell viability [2]: 0.477 ± 0.019
cell viability [3]: 1.1 ± 0.035
TCF/Wnt firefly luciferase reporter signal [4]: 0.803 ± 0.15
TCF/Wnt firefly luciferase reporter signal [5]: 0.867 ± 0.2

CC(=O)NO
cell viability [1]: 1.035 ± 0.0071
cell viability [2]: 0.999 ± 0.059
cell viability [3]: 1.05 ± 0.057
TCF/Wnt firefly luciferase reporter signal [4]: 1.155 ± 0.0071
TCF/Wnt firefly luciferase reporter signal [5]: 1.075 ± 0.0071

Cn1nnnc1SCC1=C(C(=O)O)N2C(=O)[C@@H](NC(=O)[C@H](OC=O)c3ccccc3)[C@H]2SC1
cell viability [1]: 1.02
cell viability [2]: 0.932 ± 0.056
cell viability [3]: 1.03 ± 0.044
TCF/Wnt firefly luciferase reporter signal [4]: 0.9225 ± 0.00071
TCF/Wnt firefly luciferase reporter signal [5]: 0.992 ± 0.04

CN1C(C(=O)Nc2ccccn2)=C(O)c2ccccc2S1(=O)=O
cell viability [1]: 0.97 ± 0.057
cell viability [2]: 0.975 ± 0.036
cell viability [3]: 0.92 ± 0.061
TCF/Wnt firefly luciferase reporter signal [4]: 1.1 ± 0.071
TCF/Wnt firefly luciferase reporter signal [5]: 1.14

Cn1c([N+](=O)[O-])cnc1COC(N)=O
cell viability [1]: 0.999 ± 0.072
cell viability [2]: 1.07 ± 0.071
cell viability [3]: 1.03 ± 0.014
TCF/Wnt firefly luciferase reporter signal [4]: 1.05 ± 0.028
TCF/Wnt firefly luciferase reporter signal [5]: 0.996 ± 0.12

CCCOc1ccc(C(=O)OCCN(CC)CC)cc1N
cell viability [1]: 0.9545 ± 0.0064
cell viability [2]: 0.994 ± 0.051
cell viability [3]: 0.95 ± 0.038
TCF/Wnt firefly luciferase reporter signal [4]: 0.97 ± 0.057
TCF/Wnt firefly luciferase reporter signal [5]: 1.095 ± 0.0071

Nc1ncn([C@@H]2O[C@H](CO)[C@@H](O)[C@H]2O)c(=O)n1
cell viability [1]: 0.992 ± 0.011
cell viability [2]: 0.945 ± 0.035
cell viability [3]: 1.07 ± 0.092
TCF/Wnt firefly luciferase reporter signal [4]: 1.01 ± 0.13
TCF/Wnt firefly luciferase reporter signal [5]: 1.085 ± 0.0071

O=C1CC(c2ccc(O)c(O)c2)Oc2cc(O)cc(O)c21 (stereo not given)
cell viability [1]: 1.04 ± 0.14
cell viability [2]: 1.08 ± 0.057
cell viability [3]: 0.973 ± 0.095
TCF/Wnt firefly luciferase reporter signal [4]: 0.912 ± 0.011
TCF/Wnt firefly luciferase reporter signal [5]: 0.862 ± 0.0014

CC(=O)N[C@@H](CC(=O)c1ccccc1N)C(=O)O [N-Acetyl-kynurenine]
cell viability [1]: 1.09 ± 0.12
cell viability [2]: 1.12 ± 0.11
cell viability [3]: 1.01 ± 0.044
TCF/Wnt firefly luciferase reporter signal [4]: 0.859 ± 0.17
TCF/Wnt firefly luciferase reporter signal [5]: 1.05 ± 0.078

COc1cc(OC)c(C(C)=O)c(O)c1C
cell viability [1]: 0.992 ± 0.026
cell viability [2]: 0.977 ± 0.1
cell viability [3]: 1.045 ± 0.0071
TCF/Wnt firefly luciferase reporter signal [4]: 0.94 ± 0.11
TCF/Wnt firefly luciferase reporter signal [5]: 0.885 ± 0.016
